Test results as given in ChEMBL document CHEMBL2218924, “A broad activity screen in support of a chemogenomic map for kinase signalling research and drug discovery” (Biochem J, 2013).

Legend:
[1] = target: Serine/threonine-protein kinase PAK 4 (Homo sapiens) (UniProt O96013); settings: at 1 µM
[2] = target: Serine/threonine-protein kinase PAK 4 (Homo sapiens) (UniProt O96013); settings: at 10 µM
[3] = target: Serine/threonine-protein kinase PAK 5 (Homo sapiens) (UniProt Q9P286); settings: at 1 µM
[4] = target: Serine/threonine-protein kinase PAK 5 (Homo sapiens) (UniProt Q9P286); settings: at 10 µM
[5] = target: Activated CDC42 kinase 1 (Homo sapiens) (UniProt Q07912); settings: at 10 µM
[6] = target: Serine/threonine-protein kinase PAK 6 (Homo sapiens) (UniProt Q9NQU5); settings: at 10 µM
[7] = target: PAS domain-containing serine/threonine-protein kinase (Homo sapiens) (UniProt Q96RG2); settings: at 10 µM
[8] = target: Activated CDC42 kinase 1 (Homo sapiens) (UniProt Q07912); settings: at 1 µM
[9] = target: ALK tyrosine kinase receptor (Homo sapiens) (UniProt Q9UM73); settings: at 1 µM
[10] = target: Serine/threonine-protein kinase PAK 6 (Homo sapiens) (UniProt Q9NQU5); settings: at 1 µM

Sequence of PAS domain-containing serine/threonine-protein kinase (Homo sapiens) (Q96RG2 whole entry, the tested form may be a part): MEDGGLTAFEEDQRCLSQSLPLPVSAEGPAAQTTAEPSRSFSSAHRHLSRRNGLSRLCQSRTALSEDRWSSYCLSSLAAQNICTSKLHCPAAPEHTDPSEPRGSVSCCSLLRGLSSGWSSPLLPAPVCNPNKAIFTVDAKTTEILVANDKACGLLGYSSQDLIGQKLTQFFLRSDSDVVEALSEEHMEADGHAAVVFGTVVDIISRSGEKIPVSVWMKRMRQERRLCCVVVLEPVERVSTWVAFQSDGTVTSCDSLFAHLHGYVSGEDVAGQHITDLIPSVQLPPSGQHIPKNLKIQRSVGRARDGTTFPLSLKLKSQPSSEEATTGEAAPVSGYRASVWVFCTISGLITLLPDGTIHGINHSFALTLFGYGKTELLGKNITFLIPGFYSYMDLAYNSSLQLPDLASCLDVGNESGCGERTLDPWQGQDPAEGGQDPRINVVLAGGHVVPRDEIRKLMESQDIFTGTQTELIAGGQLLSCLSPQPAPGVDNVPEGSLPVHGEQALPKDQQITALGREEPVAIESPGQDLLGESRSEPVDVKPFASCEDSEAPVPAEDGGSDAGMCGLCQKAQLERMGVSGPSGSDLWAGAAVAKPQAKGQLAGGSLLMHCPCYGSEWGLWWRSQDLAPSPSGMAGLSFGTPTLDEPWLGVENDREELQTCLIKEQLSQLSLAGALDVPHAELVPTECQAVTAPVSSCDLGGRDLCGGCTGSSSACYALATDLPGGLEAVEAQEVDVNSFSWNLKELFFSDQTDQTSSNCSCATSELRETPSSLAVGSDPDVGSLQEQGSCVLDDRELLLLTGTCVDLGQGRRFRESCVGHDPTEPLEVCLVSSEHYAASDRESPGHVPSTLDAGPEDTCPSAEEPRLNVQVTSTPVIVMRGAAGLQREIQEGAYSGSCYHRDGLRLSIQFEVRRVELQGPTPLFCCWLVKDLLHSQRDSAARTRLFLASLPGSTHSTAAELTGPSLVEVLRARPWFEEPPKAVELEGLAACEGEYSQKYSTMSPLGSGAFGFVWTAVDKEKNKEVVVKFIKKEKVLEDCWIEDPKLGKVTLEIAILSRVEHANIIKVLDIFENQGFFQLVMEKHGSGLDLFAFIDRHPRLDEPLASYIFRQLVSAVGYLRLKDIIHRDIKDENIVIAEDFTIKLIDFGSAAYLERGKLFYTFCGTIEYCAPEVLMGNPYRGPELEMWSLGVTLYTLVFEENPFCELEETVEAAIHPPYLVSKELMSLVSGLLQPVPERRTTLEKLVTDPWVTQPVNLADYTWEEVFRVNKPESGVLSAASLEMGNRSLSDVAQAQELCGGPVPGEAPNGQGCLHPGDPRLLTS
Sequence of Serine/threonine-protein kinase PAK 4 (Homo sapiens) (O96013 whole entry, looked up): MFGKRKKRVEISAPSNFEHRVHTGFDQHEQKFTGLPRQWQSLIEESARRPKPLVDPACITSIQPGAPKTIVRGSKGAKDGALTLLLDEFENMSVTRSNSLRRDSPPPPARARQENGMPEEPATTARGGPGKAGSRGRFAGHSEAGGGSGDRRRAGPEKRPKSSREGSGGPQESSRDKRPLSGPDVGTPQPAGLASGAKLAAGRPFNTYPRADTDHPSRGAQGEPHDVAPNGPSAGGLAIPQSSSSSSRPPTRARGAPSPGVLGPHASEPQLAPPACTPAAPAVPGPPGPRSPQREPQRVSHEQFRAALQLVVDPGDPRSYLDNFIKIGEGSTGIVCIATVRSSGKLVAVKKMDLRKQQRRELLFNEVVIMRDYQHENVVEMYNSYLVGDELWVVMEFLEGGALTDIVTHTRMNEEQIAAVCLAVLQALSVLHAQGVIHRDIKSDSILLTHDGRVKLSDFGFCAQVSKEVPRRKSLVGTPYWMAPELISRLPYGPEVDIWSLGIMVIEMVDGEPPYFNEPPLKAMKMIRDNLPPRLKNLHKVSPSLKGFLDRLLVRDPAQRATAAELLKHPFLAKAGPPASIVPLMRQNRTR
Sequence of Serine/threonine-protein kinase PAK 6 (Homo sapiens) (Q9NQU5 whole entry, looked up, the tested form may be a part): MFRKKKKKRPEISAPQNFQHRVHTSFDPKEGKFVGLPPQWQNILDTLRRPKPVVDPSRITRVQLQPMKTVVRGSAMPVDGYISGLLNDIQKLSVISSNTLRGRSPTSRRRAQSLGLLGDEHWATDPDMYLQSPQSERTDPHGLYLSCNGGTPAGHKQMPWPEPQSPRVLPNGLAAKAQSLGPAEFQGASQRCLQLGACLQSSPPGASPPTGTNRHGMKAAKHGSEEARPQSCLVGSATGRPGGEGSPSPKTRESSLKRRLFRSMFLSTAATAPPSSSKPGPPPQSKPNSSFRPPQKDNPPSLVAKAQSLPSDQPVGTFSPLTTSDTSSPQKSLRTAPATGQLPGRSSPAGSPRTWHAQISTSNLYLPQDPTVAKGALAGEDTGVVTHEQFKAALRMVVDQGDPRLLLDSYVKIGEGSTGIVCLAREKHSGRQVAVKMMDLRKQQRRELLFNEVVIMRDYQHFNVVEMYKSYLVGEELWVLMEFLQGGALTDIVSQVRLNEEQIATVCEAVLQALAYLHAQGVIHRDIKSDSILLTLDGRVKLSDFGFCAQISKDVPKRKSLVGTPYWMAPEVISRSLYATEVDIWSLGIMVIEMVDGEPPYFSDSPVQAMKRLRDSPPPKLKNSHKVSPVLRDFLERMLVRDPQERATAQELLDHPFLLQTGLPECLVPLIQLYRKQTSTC
Sequence of Activated CDC42 kinase 1 (Homo sapiens) (Q07912 whole entry, looked up): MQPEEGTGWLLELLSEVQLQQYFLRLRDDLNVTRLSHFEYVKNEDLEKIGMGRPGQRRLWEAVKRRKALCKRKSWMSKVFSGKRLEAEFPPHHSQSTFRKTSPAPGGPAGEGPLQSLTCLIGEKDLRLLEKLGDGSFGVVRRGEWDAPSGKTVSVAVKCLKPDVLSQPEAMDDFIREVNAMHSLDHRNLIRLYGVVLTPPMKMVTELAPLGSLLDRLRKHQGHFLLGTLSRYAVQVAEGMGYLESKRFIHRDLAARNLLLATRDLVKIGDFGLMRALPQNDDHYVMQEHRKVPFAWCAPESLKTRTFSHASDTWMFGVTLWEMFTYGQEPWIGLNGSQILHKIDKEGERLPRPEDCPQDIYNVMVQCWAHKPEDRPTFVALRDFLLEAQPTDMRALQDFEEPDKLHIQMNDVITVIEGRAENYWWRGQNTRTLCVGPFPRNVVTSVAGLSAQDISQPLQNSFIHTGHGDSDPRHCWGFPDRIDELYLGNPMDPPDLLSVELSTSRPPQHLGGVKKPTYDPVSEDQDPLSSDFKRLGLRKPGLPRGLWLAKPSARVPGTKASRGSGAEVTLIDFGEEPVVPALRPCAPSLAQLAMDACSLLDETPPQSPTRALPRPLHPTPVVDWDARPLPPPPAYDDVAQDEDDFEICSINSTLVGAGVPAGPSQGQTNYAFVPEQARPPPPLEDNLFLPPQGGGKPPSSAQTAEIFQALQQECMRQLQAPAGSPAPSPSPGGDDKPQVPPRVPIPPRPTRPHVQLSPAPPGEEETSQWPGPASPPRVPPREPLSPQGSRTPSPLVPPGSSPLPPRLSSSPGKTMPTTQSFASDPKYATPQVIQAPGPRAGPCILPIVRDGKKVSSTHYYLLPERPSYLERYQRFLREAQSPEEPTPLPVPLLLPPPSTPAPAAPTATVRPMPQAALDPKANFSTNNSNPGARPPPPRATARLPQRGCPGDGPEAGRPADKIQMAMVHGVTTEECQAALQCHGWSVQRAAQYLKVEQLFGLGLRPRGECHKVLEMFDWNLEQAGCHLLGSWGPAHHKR
Sequence of Serine/threonine-protein kinase PAK 5 (Homo sapiens) (Q9P286 whole entry, looked up): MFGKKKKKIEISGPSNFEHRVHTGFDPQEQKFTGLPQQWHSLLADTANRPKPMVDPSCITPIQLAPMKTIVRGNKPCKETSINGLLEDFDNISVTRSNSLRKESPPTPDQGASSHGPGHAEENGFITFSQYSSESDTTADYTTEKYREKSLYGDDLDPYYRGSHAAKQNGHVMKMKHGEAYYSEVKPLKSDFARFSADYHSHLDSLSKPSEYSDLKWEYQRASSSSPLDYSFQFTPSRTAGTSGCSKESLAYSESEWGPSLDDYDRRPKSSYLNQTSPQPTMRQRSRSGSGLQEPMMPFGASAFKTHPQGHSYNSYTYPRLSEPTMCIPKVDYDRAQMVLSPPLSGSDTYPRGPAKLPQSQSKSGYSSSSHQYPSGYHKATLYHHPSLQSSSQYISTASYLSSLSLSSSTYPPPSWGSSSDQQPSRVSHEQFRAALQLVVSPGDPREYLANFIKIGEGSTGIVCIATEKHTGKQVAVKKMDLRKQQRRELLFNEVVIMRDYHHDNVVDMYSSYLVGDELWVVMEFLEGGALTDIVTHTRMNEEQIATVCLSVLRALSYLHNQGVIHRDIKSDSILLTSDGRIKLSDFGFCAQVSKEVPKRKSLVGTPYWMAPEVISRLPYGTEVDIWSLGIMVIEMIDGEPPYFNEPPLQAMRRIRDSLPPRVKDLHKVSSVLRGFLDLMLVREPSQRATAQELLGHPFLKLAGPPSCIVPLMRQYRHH

Compound	residual activity [1] [%]	residual activity [2] [%]	residual activity [3] [%]	residual activity [4] [%]	residual activity [5] [%]	residual activity [6] [%]	residual activity [7] [%]	residual activity [8] [%]	residual activity [9] [%]	residual activity [10] [%]
O=C(Nc1ccc(Cl)cc1)c1ccccc1NCc1ccncc1	100	99	117	128	76	–	–	–	–	–
O=C(NC(NC(=S)Nc1ccc(F)c([N+](=O)[O-])c1)C(Cl)(Cl)Cl)C(c1ccccc1)c1ccccc1 (stereo not drawn)	100	97	–	66	78	61	75	100	81	–
O=C1NC(=O)c2c1c1c3ccccc3[nH]c1n1cncc21	81	82	–	91	23	73	26	38	77	98
O=C(O)/C=C/c1cc(Br)c(Br)c(Br)c1Br	108	101	–	82	63	76	6	79	88	102
O=C1Nc2ccc(Cl)cc2/C1=C/c1cc(Cl)c(O)c(Cl)c1	91	68	73	62	7	–	29	48	68	–
COc1cc2nccc(Oc3ccc(NC(=S)NC(=O)c4ccccc4C)cc3)c2cc1OC	88	90	83	67	8	64	–	24	79	95
Cn1c2ccccc2c2c3c(c4c5ccccc5n(CCC#N)c4c21)CNC3=O	3	2	12	14	0	2	49	3	0	4
CCCC(=O)Oc1ccc2[nH]c(C(=O)c3cc4ccccc4[nH]3)cc2c1	94	84	100	–	65	75	84	72	78	108
O=C(CCCc1ccc(-c2ccccc2F)cc1)Nc1ccc(O)cc1	103	91	104	95	75	103	108	89	88	96
COc1ccc(-c2cnc3c(-c4ccsc4)cnn3c2)cc1	99	94	94	–	68	–	94	71	–	–
O=C1C(Cl)=C(N2C(=O)CCC2=O)C(=O)c2ccccc21	95	96	99	84	69	93	122	78	65	–
CC(C)(C)n1nc(Cc2cccc3ccccc23)c2c(N)ncnc21	88	61	88	77	2	79	71	6	89	98
Oc1cccc(-c2nc(N3CCOCC3)c3oc4ncccc4c3n2)c1	100	93	84	84	69	78	–	78	–	100
CCOC(=O)c1c(C)[nH]c(/C=C2\C(=O)Nc3ccccc32)c1C	90	94	–	–	64	99	93	73	80	91
O=C1Cc2c([nH]c3ccc([N+](=O)[O-])cc23)-c2ccccc2N1	22	21	24	25	24	41	–	44	–	61
O=c1cc(N2CCOCC2)oc2c1ccc1ccccc12	94	94	94	81	77	94	88	90	81	–
NCCNc1ncc(C(N)=O)c(Nc2cccc(C(F)(F)F)c2)n1	49	9	48	9	16	18	40	70	–	63
CCCCc1c(-c2ccc(OC)cc2)[nH]c2nccnc12	60	68	63	64	5	60	–	24	70	92
CCN(CC)CCNC(=O)c1c(C)[nH]c(/C=C2\C(=O)Nc3ccc(Cl)cc32)c1C	52	11	30	8	1	28	49	25	8	73
O=C(c1cc2cc(O)ccc2[nH]1)c1cc2cc(O)ccc2[nH]1	71	30	–	–	24	52	–	64	68	83
Cn1sc(=O)n(Cc2ccccc2)c1=O	94	89	97	94	64	94	138	77	64	96
O=C1Cc2c([nH]c3ccc(Br)cc23)-c2ccccc2N1	25	3	35	17	3	–	–	24	88	–

Compound	residual activity [1] [%]	residual activity [2] [%]	residual activity [3] [%]	residual activity [4] [%]	residual activity [5] [%]	residual activity [6] [%]	residual activity [7] [%]	residual activity [8] [%]	residual activity [9] [%]	residual activity [10] [%]
Nc1n[nH]c2nc3ccccc3nc12	94	85	90	70	40	84	–	68	67	84
c1ccc(-c2cnc(Nc3ccc(OCCN4CCCC4)cc3)s2)cc1	105	76	–	–	16	–	62	68	–	–
NC(=O)Nc1sc(-c2ccc(F)cc2)cc1C(N)=O	55	14	67	27	2	40	96	10	78	88
CC(C)c1nn(-c2c(Cl)cccc2Cl)c2nc(Cc3ccc(OCCO)cc3)[nH]c(=O)c12	84	32	73	21	31	51	–	63	78	79
O=S(=O)(c1cccc2cnccc12)N1CCCNCC1	106	101	–	–	–	–	–	–	–	–
COc1ccc(Cl)cc1NC(=O)Nc1cc(C)nc2ccccc12	96	88	80	100	80	88	43	90	77	91
CN(C)S(=O)(=O)c1ccc2c(c1)/C(=C/c1cc3c([nH]1)CCCC3)C(=O)N2	74	69	–	–	8	50	–	13	44	76
O=c1cc(N2CCNCC2)oc2c(-c3ccccc3)cccc12	102	85	104	95	69	82	51	88	69	89
O=C1NC(=O)C(c2c[nH]c3ccccc23)=C1c1c[nH]c2ccccc12	98	65	99	–	21	77	39	73	–	–
Nc1ncnc2c1c(-c1ccc(Oc3ccccc3)cc1)cn2C1CCCC1	89	64	76	44	1	63	43	4	76	91
CC(C)(C)c1nc2c3ccc(F)cc3c3c(=O)[nH]ccc3c2[nH]1	–	–	–	–	0	68	–	10	30	–
CCOc1nc(NC(=O)Cc2cc(OC)ccc2OC)cc(N)c1C#N	–	–	–	–	58	77	–	73	81	100
O=C(c1ccccc1)c1ccc(N2CCOCC2)cc1O	–	–	92	114	72	85	78	94	78	82
CN([C@@H](Cc1ccc(OS(=O)(=O)c2cccc3cnccc23)cc1)C(=O)N1CCN(c2ccccc2)CC1)S(=O)(=O)c1cccc2cnccc12	–	–	115	72	–	50	79	100	74	84
COc1cc2ncnc(Nc3cccc(Cl)c3)c2cc1OC	–	–	109	84	6	87	–	34	100	102
Nc1ncnc2[nH]nc(Nc3ccc(F)cc3)c12	111	–	104	97	17	81	62	60	82	102
Nc1ncnc2c1cnn2-c1ccccc1	–	–	92	–	61	86	92	91	79	92
O=C1NC(=O)C(c2cn(CCCn3ccnc3)c3ccccc23)=C1Nc1ccccc1	–	75	–	–	11	–	–	45	74	–
Nc1nccc(-c2c(-c3ccc(F)cc3)ncn2C2CCNCC2)n1	–	–	–	–	39	–	–	–	–	–
O=C1NC(=O)C(c2cn(CCCO)c3ncccc23)=C1c1cnccn1	–	–	–	–	71	75	89	82	84	78
Nc1nc(Nc2ccc(S(N)(=O)=O)cc2)nn1C(=O)c1c(F)cccc1F	–	17	71	24	9	34	–	50	77	79
NC(=O)c1ccc(-c2nc(-c3ccc4c(c3)OCCO4)c(-c3ccccn3)[nH]2)cc1	99	98	–	–	68	–	–	79	74	–

Compound	residual activity [1] [%]	residual activity [2] [%]	residual activity [3] [%]	residual activity [4] [%]	residual activity [5] [%]	residual activity [6] [%]	residual activity [7] [%]	residual activity [8] [%]	residual activity [9] [%]	residual activity [10] [%]
COc1ccc(CNC(=O)Nc2ncc([N+](=O)[O-])s2)cc1	–	–	–	–	55	–	110	77	70	–
NC(=O)c1cccc(-c2cc(Nc3ccc(OC(F)(F)F)cc3)ncn2)c1	–	–	92	84	86	–	–	–	–	–
COc1cc2c(cc1OC)-c1n[nH]c(Nc3cccc(F)c3)c1C2	–	–	–	–	–	99	–	–	74	98
O=C1Nc2ccccc2/C1=C\c1c(Cl)[nH]c2ccccc12	–	–	–	–	48	85	67	84	81	–
Cc1cc(C)c(/C=C2\C(=O)Nc3ccccc32)[nH]1	–	69	–	–	18	62	–	52	37	–
N#Cc1c(NC(=O)c2cccc3ccccc23)sc2c1CCCC2	–	–	–	–	61	66	96	85	80	100
N#C/C(=C1/Nc2ccccc2S1)c1ccnc(NCCc2cccnc2)n1	–	–	84	72	12	–	–	–	64	–
CC(C)N(CCC(=O)c1ccc2ccccc2c1)Cc1ccccc1	88	79	–	–	63	–	–	68	74	–
CC(C)[C@H](CO)Nc1nc(Nc2cc(N)cc(Cl)c2)c2ncn(C(C)C)c2n1	–	–	57	12	9	5	–	29	–	26
O=c1c(-c2ccc(F)cc2)c(-c2ccncc2)[nH]n1-c1ccc(Cl)cc1	–	–	–	–	66	–	–	–	–	–
Fc1ccc(-c2nc3n(c2-c2ccncc2)CCS3)cc1	–	–	–	–	79	–	–	87	86	–
O=C(Nc1nc2ccccc2n1CCN1CCOCC1)c1cccc([N+](=O)[O-])c1	–	–	–	–	55	–	84	81	70	–
CCN1/C(=C/C(C)=O)Sc2ccc(OC)cc21	–	–	–	80	64	–	–	81	–	–
CSc1nc(-c2ccc(F)cc2)c(-c2ccnc(NC(C)c3ccccc3)c2)[nH]1 (stereo not drawn)	–	92	102	83	50	81	64	90	82	96
O=c1cc(N2CCOCC2)oc2c(-c3ccccc3)cccc12	–	–	–	–	58	77	59	76	73	–
COc1ccc(COc2ccc(Cc3cnc(N)nc3N)cc2OC)cc1	–	–	–	100	68	–	–	79	74	–
COc1cc2nccc(Oc3ccc(NC(=O)Nc4cc(C)on4)c(Cl)c3)c2cc1OC	–	–	82	52	6	54	62	20	–	104
COc1ccc2c(c1)c(C1=C(c3c[nH]c4ccccc34)C(=O)NC1=O)cn2CCCN(C)C	–	–	–	–	21	–	32	65	80	–
N#C/C(=C\c1ccc(O)c(O)c1)C(=O)NCc1ccccc1	–	–	–	85	62	–	55	88	–	–
CCCCc1c(-c2ccc(O)cc2)[nH]c2nccnc12	–	–	56	36	6	47	–	26	71	94
O=S(=O)(NCCNC/C=C/c1ccc(Br)cc1)c1cccc2cnccc12	–	–	–	–	43	55	81	77	–	–
